Active and inactive are the calls of the source. Rule for the calls: active = hit-call score of the fitted dose curve at least 0.9, where 1 is the maximum; inactive = score below 0.9.
Assays:
Conditions in all cases: mRNA level, 48 h; actives raise or lower the signal
[1] = read-out: matrix metalloproteinase-3 (MMP3), MMP3 (gene 4314); test: LTEA_HepaRG_MMP3: Life Technologies and Expression Analysis (LTEA) Assay for matrix metalloproteinase-3 (MMP3) using HepaRG (AID 2283519)
How it was run: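 Fluidigm-based TaqMan qRT-PCR, normalized to ACTB, GAPDH and POLR2A and fitted bidirectionally versus 0.5% DMSO, measured transcript levels. Treatment: duplicate 48 h exposures of HepaRG cells, ~100,000/well, to eight half-log concentrations topping at 100 uM.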

[2] = read-out: Paternally Expressed 10 (PEG10), PEG10 (gene 23089); test: LTEA_HepaRG_PEG10: Life Technologies and Expression Analysis (LTEA) Assay for Paternally Expressed 10 (PEG10) using HepaRG (AID 2283520)
How it was run: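 PEG10 transcript measured by Fluidigm qRT-PCR, normalized to three housekeeping genes, in HepaRG cells treated 48 h (highest 100 uM, half-log steps, 0.5% DMSO vehicle). Cells plated 48 h before switching to serum-free induction medium.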

[3] = read-out: Nuclear factor NF-kappa-B p105 subunit (Homo sapiens) (UniProt P19838); test: LTEA_HepaRG_NFKB1: Life Technologies and Expression Analysis (LTEA) Assay for Nuclear Factor Kappa B Subunit 1 (NFKB1) using HepaRG (AID 2283521)
How it was run: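 Differentiated human HepaRG cells were exposed for 48 h in serum-free induction medium to eight concentrations (top 100 uM, half-log steps, 0.5% DMSO), in duplicate. NFKB1 mRNA was measured by TaqMan qRT-PCR, normalized to ACTB/GAPDH/POLR2A, and fitted bidirectionally against DMSO.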

[4] = read-out: Protein phosphatase 2A (PPP2R4), PTPA (gene 5524); test: LTEA_HepaRG_PPP2R4: Life Technologies and Expression Analysis (LTEA) Assay for Protein phosphatase 2A (PPP2R4) using HepaRG (AID 2283522)
How it was run: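 Expression was quantified by Fluidigm qRT-PCR normalised to three housekeeping genes after 48 h treatment. Human HepaRG cells received an 8-point series from 100 µM downward by half-logs, in duplicate with 0.5% DMSO vehicle and 1 mM phenobarbital as induction control.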

[5] = read-out: Phosphatase and tensin (PTEN), PTEN (gene 5728); test: LTEA_HepaRG_PTEN: Life Technologies and Expression Analysis (LTEA) Assay for Phosphatase and tensin (PTEN) using HepaRG (AID 2283523)
How it was run: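 Read-out: TaqMan qRT-PCR of PTEN transcript, normalized to three housekeeping genes, fitted in both directions against 0.5% DMSO. Differentiated human HepaRG cultures received chemicals for 48 h, eight-point half-log series topping at 100 uM.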

[6] = read-out: solute carrier (SLC22A1), SLC22A1 (gene 6580); test: LTEA_HepaRG_SLC22A1: Life Technologies and Expression Analysis (LTEA) Assay for solute carrier (SLC22A1) using HepaRG (AID 2283524)
How it was run: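 Transcript level of SLC22A1 quantified by qRT-PCR (normalized to three housekeeping genes) after 48 h chemical exposure of HepaRG cells, eight concentrations up to 100 µM, half-log steps, 0.5% DMSO vehicle. Gain or loss relative to DMSO fitted bidirectionally.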

[7] = read-out: NAD(P)H dehydrogenase [quinone] 1 (NQO1), NQO1 (gene 1728); test: LTEA_HepaRG_NQO1: Life Technologies and Expression Analysis (LTEA) Assay for NAD(P)H dehydrogenase [quinone] 1 (NQO1) using HepaRG (AID 2283526)
How it was run: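 NQO1 transcript induction or loss measured by TaqMan qRT-PCR, referenced to three housekeeping genes and fitted bidirectionally against 0.5% DMSO. HepaRG cultures exposed 48 h, duplicate, eight-point half-log series, top 100 uM.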

[8] = read-out: Nuclear factor erythroid 2-related factor 2 (Homo sapiens) (UniProt Q16236); test: LTEA_HepaRG_NFE2L2: Life Technologies and Expression Analysis (LTEA) Assay for Nuclear factor erythroid 2-related factor 2 (NFE2L2) Transcription Factor using HepaRG (AID 2283527);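 note: TaqMan qRT-PCR transcript level normalised to ACTB GAPDH and POLR2A housekeeping genes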
How it was run: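 NFE2L2 transcript level was read by qRT-PCR (housekeeping ACTB/GAPDH/POLR2A normalisation) after 48 h chemical treatment of HepaRG in serum-free induction medium. Duplicate 8-point half-log curves, top 100 uM, 0.5% DMSO vehicle; up- or down-regulation fitted against vehicle.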

[9] = read-out: succinate dehydrogenase complex iron sulfur subunit B (SDHB), SDHB (gene 6390); test: LTEA_HepaRG_SDHB: Life Technologies and Expression Analysis (LTEA) Assay for succinate dehydrogenase complex iron sulfur subunit B (SDHB) using HepaRG (AID 2283528)
How it was run: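 HepaRG, 48 h exposure, 8-pt half-log series from 100 uM in 0.5% DMSO, duplicates. Readout: SDHB mRNA by Fluidigm qRT-PCR vs housekeeping genes; bidirectional fit relative to DMSO.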

[10] = read-out: Signal transducer and activator of transcription 3 (Homo sapiens) (UniProt P40763); test: LTEA_HepaRG_STAT3: Life Technologies and Expression Analysis (LTEA) Assay for Signal transducer and activator of transcription (STAT3) using HepaRG (AID 2283529)
How it was run: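 STAT3 transcript quantified by qRT-PCR against three housekeeping genes (ACTB, GAPDH, POLR2A), fitted both directions relative to DMSO. HepaRG cultures exposed 48 h to eight half-log concentrations, top 100 uM, 0.5% DMSO, serum-free induction medium.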

[11] = read-out: solute carrier (SLCO1B1), SLCO1B1 (gene 10599); test: LTEA_HepaRG_SLCO1B1: Life Technologies and Expression Analysis (LTEA) Assay for solute carrier (SLCO1B1) using HepaRG (AID 2283530)
How it was run: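 Human HepaRG cultures treated for 48 h with an eight-concentration half-log series topping at 100 uM; SLCO1B1 measured by qRT-PCR and fitted bidirectionally relative to DMSO.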

[12] = read-out: sulfotransferase 2A1 (SULT2A1), SULT2A1 (gene 6822); test: LTEA_HepaRG_SULT2A1: Life Technologies and Expression Analysis (LTEA) Assay for sulfotransferase 2A1 (SULT2A1) using HepaRG (AID 2283531)
How it was run: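 Gene-expression endpoint in a human liver cell line: SULT2A1 mRNA change after 48 h chemical treatment, curves fitted in both directions relative to 0.5% DMSO vehicle. Concentrations spanned eight half-log steps from 100 uM.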

[13] = read-out: Transforming Growth Factor (TGFA), TGFA (gene 7039); test: LTEA_HepaRG_TGFA: Life Technologies and Expression Analysis (LTEA) Assay for Transforming Growth Factor (TGFA) using HepaRG (AID 2283532)
How it was run: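 TGFA transcript quantified by qRT-PCR (Fluidigm arrays) against three housekeeping genes, after 48 hours chemical treatment of HepaRG cells. Top concentration 100 uM with half-log dilutions, 8 points, duplicates, 0.5% DMSO.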

[14] = read-out: Transforming Growth Factor (TGFB1), TGFB1 (gene 7040); test: LTEA_HepaRG_TGFB1: Life Technologies and Expression Analysis (LTEA) Assay for Transforming Growth Factor (TGFB1) Transporter using HepaRG (AID 2283533)
How it was run: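 Eight-point concentration-response (max 100 uM, half-log) in HepaRG under serum-free induction conditions, 48 h. TGFB1 mRNA by qRT-PCR, housekeeping-normalized.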

TIMP1, TIMP1 (gene 7076) = test: LTEA_HepaRG_TIMP1: Life Technologies and Expression Analysis (LTEA) Assay for TIMP1 using HepaRG (AID 2283534);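 note: TaqMan qRT-PCR signal normalized to ACTB GAPDH and POLR2A housekeeping genes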
How it was run: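 TIMP1 induction or repression in HepaRG cells after 48 h chemical exposure (eight concentrations, highest 100 uM), assessed by normalized qRT-PCR with bidirectional fitting to DMSO controls.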

[15] = read-out: Tumor necrosis factor receptor 1 (TNFRSF1A), TNFRSF1A (gene 7132); test: LTEA_HepaRG_TNFRSF1A: Life Technologies and Expression Analysis (LTEA) Assay for Tumor necrosis factor receptor 1 (TNFRSF1A) using HepaRG (AID 2283535)
How it was run: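 Assay uses 48 h chemical treatment of differentiated HepaRG monolayers, tested in duplicate at eight concentrations from 100 uM downward in 0.5% DMSO. mRNA is normalized to ACTB, GAPDH and POLR2A, with induction or suppression fitted relative to vehicle.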

[16] = read-out: Thyroid Hormone Responsive (THRSP), THRSP (gene 7069); test: LTEA_HepaRG_THRSP: Life Technologies and Expression Analysis (LTEA) Assay for Thyroid Hormone Responsive (THRSP) using HepaRG (AID 2283536)
How it was run: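 THRSP transcript quantified by Fluidigm qRT-PCR against three housekeeping genes after 48 h chemical exposure of HepaRG cells in serum-free induction medium; eight-point half-log series, top 100 uM, 0.5% DMSO vehicle, duplicate wells.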

[17] = read-out: Cellular tumor antigen p53 (Homo sapiens) (UniProt P04637); test: LTEA_HepaRG_TP53: Life Technologies and Expression Analysis (LTEA) Assay for Tumor Protein P53 (TP53) using HepaRG (AID 2283537)
How it was run: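 HepaRG, 48 h exposure, top 100 uM, half-log 8-point, 0.5% DMSO vehicle, duplicates. Read: TP53 mRNA by TaqMan qRT-PCR, normalised to ACTB/GAPDH/POLR2A; bidirectional fit vs DMSO.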

[18] = read-out: UDP glucuronosyltransferase (UGT1A1), UGT1A1 (gene 54658); test: LTEA_HepaRG_UGT1A1: Life Technologies and Expression Analysis (LTEA) Assay for UDP glucuronosyltransferase (UGT1A1) using HepaRG (AID 2283538)
How it was run: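 UGT1A1 transcript level, measured by qRT-PCR with three housekeeping genes for normalization, after 48 h treatment of human HepaRG cells (0.5% DMSO, duplicates, up to 100 uM, half-log steps, 8 points). Curves fit both directions against DMSO baseline.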

[19] = read-out: Pyruvate Dehydrogenase Kinase 4 (PDK4), PDK4 (gene 5166); test: LTEA_HepaRG_PDK4: Life Technologies and Expression Analysis (LTEA) Assay for Pyruvate Dehydrogenase Kinase 4 (PDK4) using HepaRG (AID 2283525)
How it was run: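 Readout is qRT-PCR of PDK4 transcript, normalized to three housekeeping genes, with bidirectional fitting against 0.5% DMSO vehicle. Differentiated HepaRG cells were treated 48 h in serum-free induction medium, duplicate wells, eight-point half-log series topping at 100 uM.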

Measured: outcome

Nuclear factor NF-kappa-B p105 subunit (Homo sapiens), sequence (P19838 whole entry, looked up): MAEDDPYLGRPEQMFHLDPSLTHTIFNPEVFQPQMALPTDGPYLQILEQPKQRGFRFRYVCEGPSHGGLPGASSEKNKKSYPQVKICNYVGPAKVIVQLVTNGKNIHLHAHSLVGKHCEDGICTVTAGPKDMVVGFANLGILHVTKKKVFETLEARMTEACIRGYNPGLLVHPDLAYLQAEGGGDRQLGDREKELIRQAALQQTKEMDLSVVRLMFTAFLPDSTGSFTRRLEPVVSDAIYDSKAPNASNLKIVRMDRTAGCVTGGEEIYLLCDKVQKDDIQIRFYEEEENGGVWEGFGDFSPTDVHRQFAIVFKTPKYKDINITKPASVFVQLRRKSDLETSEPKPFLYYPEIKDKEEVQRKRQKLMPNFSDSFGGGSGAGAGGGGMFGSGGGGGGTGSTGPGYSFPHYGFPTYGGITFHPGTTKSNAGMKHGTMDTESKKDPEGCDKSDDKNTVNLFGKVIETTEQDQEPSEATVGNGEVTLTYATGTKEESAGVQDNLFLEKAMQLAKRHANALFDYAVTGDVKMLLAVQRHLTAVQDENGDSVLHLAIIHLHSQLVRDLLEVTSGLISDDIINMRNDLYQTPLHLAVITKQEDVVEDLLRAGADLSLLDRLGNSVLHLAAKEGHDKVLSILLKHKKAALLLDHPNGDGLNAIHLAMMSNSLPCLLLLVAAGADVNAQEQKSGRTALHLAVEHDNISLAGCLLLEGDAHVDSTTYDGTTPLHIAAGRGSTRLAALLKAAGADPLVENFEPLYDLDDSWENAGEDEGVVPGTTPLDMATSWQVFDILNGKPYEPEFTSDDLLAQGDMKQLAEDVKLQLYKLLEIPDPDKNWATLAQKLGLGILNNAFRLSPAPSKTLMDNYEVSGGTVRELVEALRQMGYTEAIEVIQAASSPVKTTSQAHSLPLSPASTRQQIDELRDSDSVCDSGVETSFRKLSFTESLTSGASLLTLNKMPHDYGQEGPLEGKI
Nuclear factor erythroid 2-related factor 2 (Homo sapiens), sequence (Q16236 whole entry, looked up): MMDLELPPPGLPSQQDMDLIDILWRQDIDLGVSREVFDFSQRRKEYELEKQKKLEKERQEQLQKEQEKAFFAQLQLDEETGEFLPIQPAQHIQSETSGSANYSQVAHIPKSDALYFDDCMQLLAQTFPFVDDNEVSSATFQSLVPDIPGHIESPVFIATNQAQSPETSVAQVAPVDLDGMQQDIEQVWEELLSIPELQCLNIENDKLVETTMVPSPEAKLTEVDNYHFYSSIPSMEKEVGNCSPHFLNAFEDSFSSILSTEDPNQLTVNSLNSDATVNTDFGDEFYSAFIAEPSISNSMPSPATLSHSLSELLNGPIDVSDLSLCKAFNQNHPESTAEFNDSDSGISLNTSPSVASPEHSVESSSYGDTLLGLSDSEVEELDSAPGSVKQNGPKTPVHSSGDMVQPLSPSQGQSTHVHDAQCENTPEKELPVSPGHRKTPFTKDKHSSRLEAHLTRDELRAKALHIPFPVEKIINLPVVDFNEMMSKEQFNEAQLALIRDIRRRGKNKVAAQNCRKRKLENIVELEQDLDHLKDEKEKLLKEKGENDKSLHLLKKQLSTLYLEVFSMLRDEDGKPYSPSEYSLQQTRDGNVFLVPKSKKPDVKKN
Cellular tumor antigen p53 (Homo sapiens), sequence (P04637 whole entry, looked up): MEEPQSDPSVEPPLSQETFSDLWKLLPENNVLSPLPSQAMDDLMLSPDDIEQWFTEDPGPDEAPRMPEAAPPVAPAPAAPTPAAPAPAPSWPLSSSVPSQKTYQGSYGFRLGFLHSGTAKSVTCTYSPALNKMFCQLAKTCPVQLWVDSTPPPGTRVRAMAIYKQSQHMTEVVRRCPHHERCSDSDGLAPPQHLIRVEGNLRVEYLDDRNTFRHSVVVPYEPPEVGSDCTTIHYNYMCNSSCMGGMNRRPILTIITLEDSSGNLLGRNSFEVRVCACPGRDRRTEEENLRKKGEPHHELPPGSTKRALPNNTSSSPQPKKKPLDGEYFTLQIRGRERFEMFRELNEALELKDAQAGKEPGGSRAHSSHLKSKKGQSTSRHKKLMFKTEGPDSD
Signal transducer and activator of transcription 3 (Homo sapiens), sequence (P40763 whole entry, looked up): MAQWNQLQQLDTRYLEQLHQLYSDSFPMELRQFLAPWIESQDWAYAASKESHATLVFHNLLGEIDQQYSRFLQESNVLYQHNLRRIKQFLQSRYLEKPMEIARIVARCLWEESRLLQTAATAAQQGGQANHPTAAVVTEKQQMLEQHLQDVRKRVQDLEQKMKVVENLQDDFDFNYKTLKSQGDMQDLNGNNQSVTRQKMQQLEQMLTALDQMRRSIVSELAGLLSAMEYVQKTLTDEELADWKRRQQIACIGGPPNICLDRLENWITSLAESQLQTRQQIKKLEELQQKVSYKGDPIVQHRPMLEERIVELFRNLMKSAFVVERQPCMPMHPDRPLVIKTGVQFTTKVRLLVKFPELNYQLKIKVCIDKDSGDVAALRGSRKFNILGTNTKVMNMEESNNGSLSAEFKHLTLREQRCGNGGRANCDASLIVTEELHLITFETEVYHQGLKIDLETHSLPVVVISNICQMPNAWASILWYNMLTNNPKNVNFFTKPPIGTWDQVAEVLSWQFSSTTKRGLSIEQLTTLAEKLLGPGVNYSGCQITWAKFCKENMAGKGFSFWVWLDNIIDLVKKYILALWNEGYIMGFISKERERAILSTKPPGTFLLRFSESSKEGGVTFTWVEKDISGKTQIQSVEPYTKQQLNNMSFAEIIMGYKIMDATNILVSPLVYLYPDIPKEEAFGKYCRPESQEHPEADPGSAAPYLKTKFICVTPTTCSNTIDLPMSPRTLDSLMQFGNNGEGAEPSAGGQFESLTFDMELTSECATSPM

CCCCOC(=O)CCCCCCCCC(=O)OCCCC
inactive: [1] | [2] | [3] | [4] | [5] | [6] | [7] | [8] | [9] | [10] | [11] | [12] | [13] | [14] | TIMP1, TIMP1 (gene 7076) | [15] | [16] | [17] | [18]

CC(CO)OC(C)CO (stereo not given) (tested in a mixture with another compound)
inactive: [1] | [2] | [3] | [4] | [5] | [6] | [19] | [7] | [8] | [11] | [12] | [13] | [14] | TIMP1, TIMP1 (gene 7076) | [15] | [17]

C=CCOC(=O)c1ccccc1C(=O)OCC=C
inactive: [1] | [2] | [3] | [4] | [5] | [6] | [19] | [7] | [8] | [9] | [10] | [11] | [12] | [13] | [14] | TIMP1, TIMP1 (gene 7076) | [15] | [16] | [17] | [18]

Reference: PubChem BioAssay (EPA / NIEHS)
